In general, inhibition refers to the relative decrease from the control value, in per cent.

Holding throughout (assay type): functional
In test [1] the target is Solute carrier family 2, facilitated glucose transporter member 1 (Homo sapiens) (UniProt P11166). Briefly: ST_JUDE_LEISH: Cytotoxicity at 2uM final concentration against transgenic Leishmania Mexicana promastigotes LmGLUT1 that are glucose transport deficient and complemented with the human glucose transporter GLUT1. Activity is measured by DNA content using SYBR green in vitro.
Chain of Solute carrier family 2, facilitated glucose transporter member 1 (Homo sapiens) (P11166 whole entry): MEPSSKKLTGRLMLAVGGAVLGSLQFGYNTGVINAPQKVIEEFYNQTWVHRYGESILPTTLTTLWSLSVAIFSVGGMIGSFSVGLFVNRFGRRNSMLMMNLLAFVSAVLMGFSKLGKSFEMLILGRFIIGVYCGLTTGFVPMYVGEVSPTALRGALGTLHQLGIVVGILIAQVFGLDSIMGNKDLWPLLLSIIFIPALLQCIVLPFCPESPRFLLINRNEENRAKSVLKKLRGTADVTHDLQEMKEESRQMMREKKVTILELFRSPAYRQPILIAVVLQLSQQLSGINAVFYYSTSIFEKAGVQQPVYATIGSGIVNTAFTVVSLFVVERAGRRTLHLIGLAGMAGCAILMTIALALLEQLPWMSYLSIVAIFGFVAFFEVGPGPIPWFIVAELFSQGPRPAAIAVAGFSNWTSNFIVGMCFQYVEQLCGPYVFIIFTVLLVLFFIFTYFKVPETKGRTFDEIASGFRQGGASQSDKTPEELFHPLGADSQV

For test [2], the target named is Hexose transporter 1 (Plasmodium falciparum) (UniProt O97467). Briefly: ST_JUDE_LEISH: Cytotoxicity at 2uM final concentration against transgenic Leishmania Mexicana promastigotes LmPfHT that are glucose transport deficient and complemented with the Plasmodium falciparum hexose transporter. Activity is measured by DNA content using SYBR green in vitro.
The target of test [3] is Glucose transporter (Leishmania mexicana) (UniProt O61059). Nature of the test: ST_JUDE_LEISH: Cytotoxicity at 2uM final concentration against transgenic Leishmania Mexicana promastigotes LmGT2 that are glucose transport deficient and complemented with the L. Mexicana glucose transporter 2. Activity is measured by DNA content using SYBR green in vitro.

As for `O=C(Nc1ccc(Cl)c(Cl)c1)N1CCc2cc3nccc(N4CCN5CCC[C@H]5C4)c3cc21`, the inhibition in test [1] amounted to 3.24%; in test [2], 4.53%; in test [3], 4.1%.
For `O=C(NCCc1ccccc1)[C@H](Cc1ccccc1)Nc1ccnc(NCC2CCCCC2)n1`, in that order: -0.55%, 2.47% and 0.61%.
Take `Oc1ccc(CCNc2nc(NCc3ccccc3-c3ccccc3)nc(N3CCCNCC3)n2)cc1`: the inhibition in test [1] is 0.19%; in test [2] it was 2.05%; in test [3], 0.48%.
As for `Oc1ccccc1-c1nc2cccnc2n1CCc1cccc(C(F)(F)F)c1`, the values for the inhibition in test [1], in test [2] and in test [3] were 4.81%, 3.7% and 5.31%, respectively.
Take `Nc1nc(N)c2c(ccc3c2ccn3Cc2ccccc2)n1`: the inhibition came out at 92.2% in test [1], 94% in test [2] and 86.1% in test [3].
As to `CCCc1cc(NC2CCN(C)CC2)nc(Nc2cccc(OC)c2)n1`, the inhibition in test [1] was 8.68%; in test [2], 6.18%; in test [3], 6.84%.
In the case of `O=C(/C=C/c1ccc(Cl)c(Cl)c1)NCCCCCN1CCC(NC(=O)Nc2ccc(Br)cc2)CC1`, the inhibition in test [1] is -0.66%; in test [2], -0.06%; in test [3], -0.46%.
With `CCCc1cc(C(=O)N[C@@H](Cc2ccccc2)[C@H](O)CNC(C)C)c(F)c(N2CCCC2=O)c1`, the inhibition in test [1] was -2.2%; in test [2], -0.79%; in test [3], -0.74%.
As to `OCC1CCN(Cc2cccc(-c3ccc(-c4nc5cc(F)ccc5[nH]4)cc3)c2)CC1`, the inhibition in test [1] is 0%; in test [2], -0.04%; in test [3] it was 0.27%.
The corresponding values for `CCOC(=O)N1CCN(CCCNc2c3ccccc3nc3ccccc23)CC1` are 6.23%, 4.08% and 1.91%.
As to `COc1nc2c(CCN3CC[C@H](NCc4cc(C#N)c5c(c4)OCCO5)[C@H](O)C3)ccnc2cc1F`, the inhibition in test [1] was 14.4%; in test [2], 18%; in test [3], 3.29%.
For the molecule `COc1ccc2ncc(F)c([C@@H](O)CN3CCC(NCc4cc5c(cn4)OCS5)CC3)c2c1`, the figures for the inhibition in test [1], in test [2] and in test [3] were 5.71%, 1.41% and 4.52%, respectively.
Regarding `CN1CCCC1CCOc1ccc2c(c1)N(C(=O)Nc1cc(Br)cc(C(F)(F)F)c1)CC2` (stereo unspecified), the inhibition in test [1] is -1.82%; in test [2] it was -2.4%; in test [3], -2.02%.
The corresponding values for `Cc1cc(Oc2ccc(-n3ccnc3)cc2)nc(N2CCN(CCCN3CCCC3)CC2)n1` are 4%, 5.53% and 2.69%.
The corresponding values for `COc1ccc(O)cc1/C=N/Nc1ccnc2cc(Cl)ccc12` are 7.1%, 5.98% and 9.21%.
As to `Cc1nn(CC(C)C)c2sc(C(=O)Nc3nc(-c4ccccn4)cs3)cc12`, the inhibition turned out to be 3.49% in test [1], 3.41% in test [2] and 2.33% in test [3].
In the case of `COc1ccc(NC(=O)Nc2ccc(-c3cccc(-c4nc5ccccc5[nH]4)c3)cc2)cc1`, the figures for the inhibition in test [1], in test [2] and in test [3] were 3%, 3.12% and 2.89%, respectively.
The corresponding values for `COc1ccc(-c2ccc(CNC3Cc4ccccc4C3)cc2)cc1S(=O)(=O)NCCN1CCCC1` are 1.48%, 3.39% and -0.28%.
Take `Cc1nnc2c(NC(=O)NC(C)C)cc3cc(-c4ccc(CN5CCCCC5)cc4)ccc3n12`: the inhibition in test [1] came out at 56%; in test [2], 10.5%; in test [3], 11%.
As for `O=C(/C=C/c1ccc(Cl)c(Cl)c1)NCCCCCN1CCC(NC(=O)Nc2ccc(Cl)cc2F)CC1`, the inhibition was 2.9% in test [1], 1.84% in test [2] and 2.48% in test [3].
Regarding `COc1cc(Cn2ccc3c4c(N)nc(N)nc4ccc32)cc(OC)c1OC`, the inhibition was found to be 86.3% in test [1], 83.5% in test [2] and 73.1% in test [3].
Regarding `COc1ccc2nccc([C@@H](O)CN3CCC(NC(=O)C(c4cc5ccccc5o4)N4CCN(c5ccc(F)cc5)CC4)CC3)c2c1` (stereo partly specified), the values for the inhibition in test [1], in test [2] and in test [3] were 2.59%, 1.79% and 0.13%, respectively.
`CN(C)Cc1ccc2cc(NC(=O)c3ccc(-c4ccc(Cl)cc4)cc3)ccc2n1`: the inhibition turned out to be 2.13% in test [1], 1.6% in test [2] and 2.79% in test [3].
Take `CCN(CC)CCOc1ccc(N(Cc2ccc(C(C)(C)C)cc2)C(=O)c2ccc(Cc3ccccc3)cc2)cc1OC`: the values for the inhibition in test [1], in test [2] and in test [3] were 17.8%, 14.8% and 13.1%, respectively.
Take `COc1ccc(NC(=O)c2ccc(OCCCCCCCOc3ccc(C(=O)Nc4ccc(OC)c(N5CCN(C)CC5)c4)cc3)cc2)cc1N1CCN(C)CC1`: the inhibition was 0.98% in test [1], 0.63% in test [2] and 1.11% in test [3].
Turning to `O=C(Nc1ccccc1O)c1ccc(S(=O)(=O)c2ccc(Cl)cc2)cc1`, the figures for the inhibition in test [1], in test [2] and in test [3] were 5.52%, 4.67% and 6.69%, respectively.
With `N=C1N=C(N)NC2(CCCCC2)N1OCC1CCCCC1`, the inhibition was -0.96% in test [1], -0.44% in test [2] and -1.26% in test [3].
For `Cc1nc(-c2ccc(-c3ccc(C(=O)Nc4ccc(Cl)c(N5CCN(C)CC5)c4)cc3)c(C)c2)no1`, in that order: 8.11%, 7.83% and 8.29%.
Turning to `Cc1nc(-c2ccc(-c3ccc(C(=O)Nc4ccc(-n5ccnc5)c(N5CCN(C)CC5)c4)cc3)c(C)c2)no1`, the inhibition amounted to 2.82% in test [1], 2.86% in test [2] and 0.79% in test [3].
Turning to `NCCc1cccc(-c2cnc3[nH]cc(-c4ccc(C(=O)O)cc4)c3c2)c1`, the inhibition stood at 0.56% in test [1], 0.29% in test [2] and 0.03% in test [3].
As for `O=C(Nc1cc(Cl)ccc1O)c1cc(-c2ccccc2O)no1`, the inhibition was -2.41% in test [1], -2.61% in test [2] and -2.64% in test [3].
For the molecule `N=C(N)Nc1nc(-c2cccc(NC(=O)NCCc3c[nH]c4ccc(OCc5ccccc5)cc34)c2)cs1`, the inhibition in test [1] stood at 0.6%; in test [2] it was 1.4%; in test [3], 0.56%.
Turning to `CCOc1ncccc1CN1CCC(N2CCc3cc(NC(=O)c4cc(C)on4)ccc32)C1` (stereo unspecified), the inhibition in test [1] is -0.44%; in test [2] it was 0.36%; in test [3] it was -0.18%.
For `COc1ccc(-c2cccc(NC(=O)c3cccc(Cl)c3)c2)cc1CN1CCCC1`, the inhibition in test [1] was 7.71%; in test [2], 5.81%; in test [3], -1.22%.
For `CCCCCCN1CCCN(Cc2ccc(C(=O)Nc3ccc(Cl)cc3)cc2)CC1`, in that order: 12.3%, 13.8% and 12.5%.
Consider `COc1cccc(C2CCN(CCN3CCC(NC(=O)c4ccc(-c5ccc(C(F)(F)F)cc5)cc4)CC3)CC2)c1`, for which the inhibition in test [1] turned out to be 4.19%; in test [2] it was 5.8%; in test [3], 6.6%.
Consider `Cc1cnc(NCCc2ccc(F)cc2)nc1NCCC(=O)Nc1ccccc1`, for which the inhibition in test [1] amounted to 4.88%; in test [2] it was 4.76%; in test [3], 2.38%.
For `COc1ccc2nc(Nc3nc(-c4ccccn4)cs3)sc2c1`, in that order: 11.7%, 16% and 5.62%.
On to `O=C(Nc1cccc(-c2cccc(-c3nc4cc(F)ccc4[nH]3)c2)c1)Nc1ccc(F)c(F)c1F`, for which the figures for the inhibition in test [1], in test [2] and in test [3] were 7.82%, 7.26% and 7.83%, respectively.
`CCOc1ccc2nc(C)cc(N/N=C/c3ccccc3[N+](=O)[O-])c2c1`: the inhibition stood at 33.1% in test [1], 26.4% in test [2] and 33.9% in test [3].
For `Cc1ccc(-c2cncc(-c3cc(NC4CCN(Cc5ccccc5)CC4)nc(-c4ccccc4)n3)c2)cc1`, the inhibition came out at 2.11% in test [1], 2.36% in test [2] and 1.96% in test [3].
The corresponding values for `CC(CNC1CCN(CCn2c(=O)ccc3ccc(F)cc32)CC1)c1ccccc1` (stereo unspecified) are -1.82%, -1.07% and -0.24%.
Take `COc1ccc(NC(=O)/C=C/c2ccc(Cl)c(Cl)c2)cc1N1CCN(C)CC1`: the inhibition in test [1] was determined as 9.73%; in test [2], 4.85%; in test [3], 6.48%.
In the case of `c1ccc(CNc2cc(-c3ccccn3)nc(-c3ccccn3)n2)cc1`, the inhibition in test [1] was 24.5%; in test [2], 4.72%; in test [3] it was 8.35%.
For `Cc1cc(N2CCCC2)nc(NC(=N)Nc2cccc(C(F)(F)F)c2)n1`, the inhibition in test [1] turned out to be 6.6%; in test [2] it was 7.28%; in test [3] it was 2.22%.
On to `CC(C)CC(=O)NC1CCN(Cc2c(-c3cccs3)nc3ccccc3c2C(=O)N[C@@H](C)C2CCCCC2)CC1`, for which the inhibition in test [1] was determined as 6.03%; in test [2], 4.72%; in test [3], 4.36%.
Regarding `Oc1ccc(-c2nc3c4cc(I)ccc4c4ccc(I)cc4c3[nH]2)cc1`, the inhibition in test [1] is 2.27%; in test [2], -1.87%; in test [3], -2.11%.
For `OC(c1ccccc1)C1CN(CCc2ccccc2)CCC1(O)c1ccccc1` (stereo unspecified), in that order: 0.73%, -1.7% and -1.32%.
As to `Cc1cc(NCC(C)C)c2[nH]nc(-c3ccccc3)c2n1`, the inhibition in test [1] amounted to 2.41%; in test [2], 3.39%; in test [3], 1.69%.
For the molecule `O=C(Nc1ccc(OC2CCN(Cc3ccsc3)CC2)c(Cl)c1)c1ccco1`, the inhibition was determined as 2.93% in test [1], 5.95% in test [2] and 4.7% in test [3].
Regarding `Cc1cccc(C(=O)N2CCN(Cc3cccc(NC(=O)c4ccco4)c3)CC2)c1`, the inhibition in test [1] is -1.31%; in test [2], 1.48%; in test [3], 1.47%.
For `COc1ccc(C(C(=O)NC2CCN(C[C@H](O)c3ccnc4ccc(OC)cc34)CC2)N2CCN(c3ccc(Cl)c(Cl)c3)CC2)cc1` (stereo partly specified), in that order: -0.26%, -2.17% and -4.15%.
As for `O=C(C=Cc1ccc(Cl)c(Cl)c1)NCCCCCN1CCC(CCNC(=O)c2cccc3ccccc23)CC1`, the inhibition turned out to be 4.11% in test [1], 2.98% in test [2] and 2.03% in test [3].
For `COc1ccc(C2CC(=O)C3=C(C2)NC(C)=C(C(=O)OC(C)C)C3c2c(F)cccc2Cl)cc1OC` (stereo unspecified), the results for the inhibition in test [1], in test [2] and in test [3] were 2.24%, 0.57% and 0.75%, respectively.
Regarding `COC(=O)c1ccc(Nc2nccc(Nc3ccc(Oc4ccccc4)cc3)n2)cc1`, the inhibition in test [1] was determined as 5.22%; in test [2] it was 9.95%; in test [3] it was 2.57%.
In the case of `Clc1ccc(-c2cc(-c3csc(NCCN4CCCCC4)n3)on2)cc1`, the inhibition in test [1] was 6.93%; in test [2], 7.19%; in test [3], 5.8%.
Take `CN1CCN(Cc2ccc(-c3ccc4c(Nc5ccc(Cl)cc5F)ccnc4c3)o2)CC1`: the inhibition worked out at 11.9% in test [1], 11.8% in test [2] and 11.1% in test [3].
Regarding `c1ccc(-c2nc(NC3CCCCC3)cc(C3CC3)n2)nc1`, the inhibition stood at 1.84% in test [1], 1.91% in test [2] and 1.62% in test [3].
With `Cc1ccc(C(=O)Nc2cccc(CN3CCCN(Cc4ccc(O)cc4)CC3)c2)s1`, the inhibition in test [1] is -2.38%; in test [2], 0.41%; in test [3] it was 2.88%.
With `Cc1ccc(Nc2nc(C)cc(Nc3cccc(NS(C)(=O)=O)c3)n2)cc1`, the values for the inhibition in test [1], in test [2] and in test [3] were 11.5%, 12.5% and 9.23%, respectively.
The corresponding values for `Cc1cc(-c2ccc(CNCc3ccc(F)cc3)cc2)ccc1S(=O)(=O)NCCN1CCCC1` are 66.4%, 41.4% and -2.93%.
Turning to `CC1(C)NC(N)=NC(=N)N1OCCSCc1cc(Cl)sc1Cl`, the inhibition was 6.6% in test [1], 7.38% in test [2] and 2.82% in test [3].

Source of the values: ChEMBL document CHEMBL3433997, “St. Jude Leishmania screening dataset” (2016).
